We go through 15 molecules from PubChem BioAssay (NCI).

Assay in all cases: NCI-60 one-dose screen, 48 h (100 = growth as untreated, 0 = no growth, -100 = all killed)
Holding throughout (conditions): 10 µM unless noted

Assay [1] has as its system T-47D breast.
In assay [2] the test system is BT-549 breast.
Assay [3] concerns MDA-MB-435 melanoma.
For assay [4], the system named is SW-620 colon.
In assay [5] the test system is MCF7 breast.
Assay [6] deals with HCT-116 colon.
Assay [7] deals with HCC-2998 colon.
Assay [8] deals with KM12 colon.

About 83,000 compounds went through this panel and 20% of them were active in at least one assay; those are over-represented in the sample as a whole.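 Each cell line was grown in a 96-well plate and treated with one concentration of compound for 48 hours. Values below 10 were considered active.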 Unmarked numbers belong to inactive results. Activity calls are given as the source filed them.

With `Nc1nc(SCc2cccc([N+](=O)[O-])c2)c2[nH]cnc2n1`, the growth was 92.4% in assay [1]; 103% in assay [2]; 104% in assay [3]; 107% in assay [4]; 88% in assay [5]; 101% in assay [6]. Also, the growth is 112% in assay [7] and 99.8% in assay [8].

Regarding `N#Cc1c(N2CCOCC2)nc(=S)[nH]c1-c1ccco1`, the growth was 18.9% in assay [1]; 60.4% in assay [2]; 86.3% in assay [3]; 83.8% in assay [4]; 26.7% in assay [5]; 82.4% in assay [6]. For the same molecule, the growth in assay [7] is -21% (active); in assay [8], 65.3%.

`CC(C)(C)c1cc(C(=O)Nc2cc3ccccc3cc2C(=O)NCCN)cc(C(C)(C)C)c1`: the growth in assay [1] was -69% (active); in assay [2], 82.2%; in assay [3], -88.3% (active); in assay [4] it was -66.4% (active); in assay [5], -85.6% (active); in assay [6] it was -91.8% (active). Besides, the growth in assay [7] is -86.5% (active); in assay [8] it was -94.5% (active).

Turning to `COc1cc(C)cc2oc3oc(=O)c(C(=O)c4cc5cc(Br)ccc5o4)cc3c(=O)c12`, the growth was 107% in assay [1]; 100% in assay [2]; 104% in assay [3]; 101% in assay [4]; 101% in assay [5]; 99.7% in assay [6]. Also, the growth in assay [7] was 110%; in assay [8] it was 107%.

Regarding `CC(=O)Nc1ccc(C=Nc2ccc3ccccc3c2)cc1`, the growth in assay [1] is 108%; in assay [2], 102%; in assay [3] it was 112%; in assay [4], 106%; in assay [5] it was 92.3%; in assay [6], 101%. In addition, the growth in assay [7] is 92.1%; in assay [8], 108%.

Consider `C=C(C)[C@@H]1CC[C@]2(C)[C@H](CC[C@@H]3[C@@H]([C@@](C)(O)CCC=C(C)C)CC[C@]32C)[C@@]1(C)CCC(=O)N1CCN(C)CC1`, for which the growth is -42.9% [100 µM] (active) in assay [1]; -84% [100 µM] (active) in assay [2]; -82.6% [100 µM] (active) in assay [3]; -75% [100 µM] (active) in assay [4]; -65.9% [100 µM] (active) in assay [5]; -85.7% [100 µM] (active) in assay [6]. In addition, the growth was -91.9% [100 µM] (active) in assay [7] and -83% [100 µM] (active) in assay [8].

In the case of `Fc1ccc(NC(=S)c2ccccc2)cc1`, the growth was 96.4% in assay [1]; 90.3% in assay [2]; 98% in assay [3]; 102% in assay [4]; 93.9% in assay [5]; 103% in assay [6]. Further, the growth is 116% in assay [7] and 100% in assay [8].

As to `CCOC(=O)c1cnc2ccc(Br)cc2c1Nc1cccc(S(N)(=O)=O)c1`, the growth in assay [1] was 81.4%; in assay [2], 96.3%; in assay [3], 101%; in assay [4], 99.2%; in assay [5], 93.8%; in assay [6], 85.6%. For the same molecule, the growth in assay [7] was 115%; in assay [8], 96%.

Turning to `CCN=C1C=CC(=C(c2ccc(N(CC)CC)cc2)c2ccc(N(CC)CC)cc2)c2ccccc21`, the growth was -45.7% (active) in assay [1]; -67.2% (active) in assay [2]; -31.6% (active) in assay [3]; -42.9% (active) in assay [4]; -74% (active) in assay [5]; -45.7% (active) in assay [6]. Further, the growth in assay [7] is -81% (active); in assay [8], -86.2% (active).

In the case of `CC1(C)CC[C@]23CC[C@]4(C)[C@H](CC[C@@H]5[C@@]6(C)C/C(=C/c7cccnc7)C(=O)C(C)(C)[C@@H]6CC[C@]54C)[C@H]2[C@H]1OC3=O`, the growth in assay [1] is 23.5% [100 µM]; in assay [2], 31.7% [100 µM]; in assay [3] it was 36% [100 µM]; in assay [4] it was 32.9% [100 µM]; in assay [5], 21.7% [100 µM]; in assay [6] it was 15.6% [100 µM]. In addition, the growth is 49.9% [100 µM] in assay [7] and 33.4% [100 µM] in assay [8].

As to `C1=C[C@H]2O[C@@H]1c1ccc3[nH]ccc3c12`, the growth in assay [1] was 110%; in assay [2], 108%; in assay [3], 0.425% (active); in assay [4], 73.4%; in assay [5] it was 96.1%; in assay [6] it was 97.9%. For the same molecule, the growth is 86.7% in assay [7] and 79.5% in assay [8].

With `C[n+]1c2ccccc2nc2c(N)cc(N)cc21`, the growth was 54.2% in assay [1]; 46% in assay [2]; 126% in assay [3]; 87.1% in assay [4]; 82.7% in assay [5]; 78.2% in assay [6]. Also, the growth in assay [7] is 92.4%; in assay [8], 63.8%.

`O=C(N/N=C/c1c(Cl)cccc1Cl)c1cccc(Nc2ccnc(C(F)(F)F)c2)c1`: the growth in assay [1] was 37%; in assay [2], 90.8%; in assay [3], 78.9%; in assay [4], 99%; in assay [5], 66.1%; in assay [6] it was 77.2%. Besides, the values for the growth in assay [7] and in assay [8] were 89.1% and 108%, respectively.

As to `COc1ccc(-c2nc3ccccn3c2/C=C/C(=O)c2cc(OC)c(OC)c(OC)c2)cc1OC`, the growth in assay [1] is 2.52% (active); in assay [2], -0.101% (active); in assay [3] it was 20.3%; in assay [4], 14.6%; in assay [5] it was 4.01% (active); in assay [6], 10.3%. Further, the results for the growth in assay [7] and in assay [8] were 16.4% and 3.9% (active), respectively.

Regarding `Cc1cccc(C[C@H](NC(=O)Nc2ccc(Cl)cc2F)C(=O)N[C@@H]2C(=O)N3C[C@H](O)C[C@H]3C(=O)N3CCCC[C@H]3C(=O)N[C@@H](C)C(=O)N3C[C@H](C)C[C@H]3C(=O)O[C@H]2C)c1`, the growth in assay [1] is 5.41% (active); in assay [2], -9.79% (active); in assay [3], -5.25% (active); in assay [4], 20.7%; in assay [5], 6.39% (active); in assay [6] it was -31.6% (active). Besides, the growth in assay [7] was -49% (active); in assay [8], -31.4% (active).
